The source of these data is the supplement of paper PMC12282887.

In this test the test system is E. coli BW25113 marRABp lux reporter. In words: promoter activity interaction Z-score (Lux/OD deviation from empty-vector control); higher = stronger promoter induction by the compound. The procedure: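 E. coli BW25113 (wild type or ΔmarA/ΔsoxS/Δrob) carrying pTU175 luxCDABE promoter reporters was grown in LB in 384-well plates at 37°C with each of 94 compounds at 4 two-fold concentrations, in biological duplicates. Luminescence and OD600 were read every 30 min for 12 h and integrated as AUC over 8 h (0-8 h WT, 1-9 h mutants). Lux AUC was divided by OD AUC; the interaction score is the residual of a Huber robust fit of each promoter against the empty-vector control, then Z-transformed per promoter.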

± gives the standard deviation of the averaged measurements.

Take `CO[C@@]12[C@H](COC(N)=O)C3=C(C(=O)C(C)=C(N)C3=O)N1C[C@@H]1N[C@@H]12` [Mitomycin C]: the “promoter activity interaction Z-score” value was -0.000521 ± 0.092 (0.063 µg/ml, genetic background: wild type); -0.0389 ± 0.12 (0.063 µg/ml, genetic background: ΔmarA); 0.174 ± 0.0026 (0.063 µg/ml, genetic background: Δrob); -0.0406 ± 0.22 (0.063 µg/ml, genetic background: ΔsoxS); 0.0648 ± 0.23 (0.13 µg/ml, genetic background: wild type); 0.518 ± 1.1 (0.13 µg/ml, genetic background: ΔmarA). Also, the “promoter activity interaction Z-score” value is, setting by setting: (0.13 µg/ml, genetic background: Δrob) 0.208 ± 0.51; (0.13 µg/ml, genetic background: ΔsoxS) 0.0422 ± 0.14; (0.25 µg/ml, genetic background: wild type) 0.242 ± 0.24; (0.25 µg/ml, genetic background: ΔmarA) -0.125 ± 0.18; (0.25 µg/ml, genetic background: Δrob) 0.258 ± 0.1; (0.25 µg/ml, genetic background: ΔsoxS) -0.121 ± 0.19. Moreover, the “promoter activity interaction Z-score” value is -0.107 ± 0.17 (0.5 µg/ml, genetic background: wild type); 0.219 ± 0.99 (0.5 µg/ml, genetic background: ΔmarA); -0.172 ± 0.14 (0.5 µg/ml, genetic background: Δrob); -0.177 ± 0.11 (0.5 µg/ml, genetic background: ΔsoxS).

In the case of `CC(=O)Oc1ccccc1C(=O)O` [Acetylsalicylic acid], the “promoter activity interaction Z-score” value was found to be 0.161 ± 0.7 (22.5 µg/ml, genetic background: wild type); 0.108 ± 0.13 (22.5 µg/ml, genetic background: ΔmarA); 0.479 ± 0.51 (22.5 µg/ml, genetic background: Δrob); 0.261 ± 0.009 (22.5 µg/ml, genetic background: ΔsoxS); 0.512 ± 0.54 (45 µg/ml, genetic background: wild type); 0.152 ± 0.14 (45 µg/ml, genetic background: ΔmarA). In addition, the “promoter activity interaction Z-score” value by setting is: (45 µg/ml, genetic background: Δrob) 0.623 ± 0.14; (45 µg/ml, genetic background: ΔsoxS) 0.318 ± 0.23; (90.1 µg/ml, genetic background: wild type) 0.0791 ± 0.33; (90.1 µg/ml, genetic background: ΔmarA) -0.0396 ± 0.066; (90.1 µg/ml, genetic background: Δrob) 0.404 ± 0.071; (90.1 µg/ml, genetic background: ΔsoxS) 0.469 ± 0.2. The “promoter activity interaction Z-score” value by setting is: (180.2 µg/ml, genetic background: wild type) 1.81 ± 0.28; (180.2 µg/ml, genetic background: ΔmarA) 1.65 ± 0.22; (180.2 µg/ml, genetic background: Δrob) 2.07 ± 0.099; (180.2 µg/ml, genetic background: ΔsoxS) 1.89 ± 0.43.

As for `CC[C@H](C)[C@H](N)C1=N[C@H](C(=O)N[C@@H](CC(C)C)C(=O)N[C@H](CCC(=O)O)C(=O)N[C@H](C(=O)N[C@H]2CCCCNC(=O)[C@H](CC(N)=O)NC(=O)[C@@H](CC(=O)O)NC(=O)[C@H](Cc3cnc[nH]3)NC(=O)[C@@H](Cc3ccccc3)NC(=O)[C@H]([C@@H](C)CC)NC(=O)[C@@H](CCCN)NC2=O)[C@@H](C)CC)CS1` [Bacitracin], the “promoter activity interaction Z-score” value is, setting by setting: (35.6 µg/ml, genetic background: wild type) 0.278 ± 0.2; (35.6 µg/ml, genetic background: ΔmarA) 0.153 ± 0.22; (35.6 µg/ml, genetic background: Δrob) -0.0986 ± 0.2; (35.6 µg/ml, genetic background: ΔsoxS) -0.193 ± 0.086; (71.1 µg/ml, genetic background: wild type) -0.0216 ± 0.19; (71.1 µg/ml, genetic background: ΔmarA) -0.262 ± 0.16. The “promoter activity interaction Z-score” value runs as follows: (71.1 µg/ml, genetic background: Δrob) -0.251 ± 0.062; (71.1 µg/ml, genetic background: ΔsoxS) -0.169 ± 0.029; (142.3 µg/ml, genetic background: wild type) -0.588 ± 0.2; (142.3 µg/ml, genetic background: ΔmarA) -0.5787 ± 0.0025; (142.3 µg/ml, genetic background: Δrob) -0.542 ± 0.048; (142.3 µg/ml, genetic background: ΔsoxS) -0.36 ± 0.085. In addition, the “promoter activity interaction Z-score” value is 0.158 ± 0.24 (284.5 µg/ml, genetic background: wild type); 0.0811 ± 0.011 (284.5 µg/ml, genetic background: ΔmarA); -0.159 ± 0.29 (284.5 µg/ml, genetic background: Δrob); 0.576 ± 0.23 (284.5 µg/ml, genetic background: ΔsoxS).
